Source: PubChem BioAssay AID1063 (University of Pittsburgh Molecular Library Screening Center, 2008)
Hit rate of the full screen: of about 200,000 compounds, about 18,000 (9%) were called active. Only a selection was taken, and actives are over-represented in it overall. A number with no mark means an inactive call. Rule as the data show it: active = inhibition above about 50%; inactive = the rest.

assay: antileishmanial activity against promastigotes – primary screen (AID 1063); settings: Leishmania major promastigotes, resazurin fluorescence viability; at 10 µM; active compounds read high;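 also: promastigotes grown with compound for 44 hours at 28 °C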

Going from `O=C(NCc1ccccc1Cl)C1CCCO1` (configuration not stated) to `O=C(NNC(=O)C1CCN(c2ncccn2)CC1)c1ccccc1`, the inhibition falls from -3.01% to -7.74%.

Compared with `COc1ccc(-c2nnc3ccc(SCc4ccccc4)nn23)cc1`, `Cc1ccc(/C=N/NC(=O)COc2ccccc2-c2ccccc2)cc1` is higher in inhibition: -3.51% for the first, 4.74% for the second.

First: O=C1CCC(=O)N1c1ccc(NCCc2ccccc2F)c([N+](=O)[O-])c1
Second: O=C(CCCCn1c(=O)[nH]c2ccccc2c1=O)NCc1ccc2c(c1)OCO2
The inhibition of the first is lower: -3.12% for the first, 4.03% for the second.

First: Cc1ccccc1C(=O)OC1OC(=O)C(Cl)=C1Nc1ccccc1 (configuration not stated)
Second: CCOC(=O)c1ccccc1NC(=O)CSc1nc2ccccc2c(=O)[nH]1
The inhibition of the first is lower: 2.63% for the first, 6.6% for the second.

Compared with `COc1ccc(C(=O)COC(=O)c2nn(C)c(=O)c3ccccc23)c(OC)c1`, `COc1ccc(-n2c(O)c(C=NCC(c3ccco3)N3CCCC3)c3ccccc3c2=O)cc1OC` (configuration not stated) is higher in inhibition: -4.39% for the first, 2.68% for the second.

Going from `FC(F)Oc1ccc(NC(=S)NCc2ccco2)cc1Cl` to `Cc1ccc(S(=O)(=O)NCCC(=O)Nc2ccc(C)c(Cl)c2)cc1C`, the inhibition falls from 12.2% to 4.01%.

First: CC(C)Cn1c(N)c(C(=O)COC(=O)CN2C(=O)C3CC=CCC3C2=O)c(=O)n(C)c1=O (configuration not stated)
Second: CCOC(=O)C1=NOC(Cn2cc(C(C)=O)c(=O)[nH]c2=O)C1 (configuration not stated)
The inhibition of the first is lower: 0.69% for the first, 1.88% for the second.

First: O=[N+]([O-])/C(N=Nc1ccccc1)=N\Nc1ccccc1
Second: CC(=O)n1c(C=Nc2ccccc2)c(O)c2ccccc21
The inhibition of the first is lower: 0.84% for the first, 4.07% for the second.

First: CCOc1cccc(/C=N/N2C(=O)CSC2=S)c1O
Second: CCOc1cc(N2CCOCC2)c(OCC)cc1NC(=O)C1=NN(c2cccc(C)c2)C(=O)CC1
The inhibition of the first is lower: 2.44% for the first, 13.6% for the second.

Going from `Cc1ccccc1-n1cc(CNC(=O)CC2C(=O)NCCN2C/C=C/c2ccccc2)cn1` (configuration not stated) to `CCN(CC(=O)NC(=O)NCc1ccccc1)Cc1nc2ccccc2c(=O)[nH]1`, the inhibition falls from -1.38% to -3.9%.

First: CCOC(=O)c1oc2c(CN3CCN(CCO)CC3)c(O)c(CC)cc2c(=O)c1-c1nc2ccccc2s1
Second: O=c1[nH]c(CN2CCOCC2)nc2scc(-c3ccccc3)c12
The inhibition of the first is higher: -5.26% for the first, -8.93% for the second.

Going from `COc1ccc(-c2cc(C(F)(F)F)nc(SCC(=O)Nc3ccc4c(c3)OCO4)n2)cc1OC` to `O=C(Cn1nnc(-c2ccccc2)n1)NCc1ccc2c(c1)OCO2`, the inhibition falls from 0.67% to -6.91%.

Compared with `COc1cc(OC)nc(S(C)(=O)=O)n1`, `COc1cc(OC)cc(-c2nnc(N(C)C(=O)c3ccncc3)s2)c1` is lower in inhibition: -0.01% for the first, -3.83% for the second.

Compared with `O=C(/C=C/c1ccc(N2CCOCC2)cc1)c1ccccc1`, `O=S(=O)(c1ccc(-c2ccccc2)cc1)N1CCCC1` is lower in inhibition: 13.2% for the first, -7.57% for the second.

First: CS(=O)(=O)N(CC(=O)Nc1ccc(Cl)c(Cl)c1)C1CCCCC1
Second: O=C(CSCc1ccc(Br)cc1)Nc1ccc(S(=O)(=O)N2CCCCCC2)cc1
The inhibition of the first is higher: 15.8% for the first, 6.78% for the second.

Compared with `NS(=O)(=O)c1ccc(NC(=S)NNC(=O)c2cccs2)cc1`, `CCCCNS(=O)(=O)c1ccc(S(=O)(=O)n2cnc3ccccc32)cc1` is higher in inhibition: -4.08% for the first, -3.46% for the second.

Compared with `CC(=O)Cc1nsc(NC(=O)c2ccc(Cl)cc2Cl)n1`, `CC(=O)c1cc(C#N)c(SCC(=O)Nc2nccs2)nc1C` is higher in inhibition: -1.22% for the first, 1.83% for the second.

Going from `CN(Cc1nc2ccccc2c(=O)[nH]1)Cc1cc(=O)oc2ccc3ccccc3c12` to `COc1cc(/C=C/C(=O)OCC(=O)NC(=O)NCc2ccccc2)ccc1OCC#N`, the inhibition falls from 14.2% to -1.09%.

First: CC(=O)c1ccccc1NC(=O)CC1(CC(=O)O)CCCCC1
Second: O=C(OCc1ccc([N+](=O)[O-])cc1)c1ccccn1
The inhibition of the first is higher: 3.25% for the first, -0.28% for the second.

First: N/C(=N\OC(=O)c1ccc([N+](=O)[O-])cc1)c1ccccn1
Second: CNc1nccc(-c2ccc(Cl)cc2)c1C#N
The inhibition of the first is higher: 1.71% for the first, -6.29% for the second.

With `Cc1ccc(CC(=O)Nc2ccc(OC(F)F)c(Cl)c2)cc1C` the inhibition was 91.2% (active).
For `COc1ccc(-c2cc(C(F)(F)F)nc(S(C)(=O)=O)n2)cc1OC`, the inhibition was 71.7% (active).
For `CN(CC(=O)Nc1ccc(S(=O)(=O)N2CCCC2)cc1)Cc1ccc(Cl)c(Cl)c1`, the inhibition was 92% (active).
For `O=C1N(Cc2ccc3c(c2)OCO3)c2ccccc2C1(O)c1c[nH]c2ccccc12` (configuration not stated), the inhibition was 88.9% (active).
With `CCN(Cc1nc2ccccc2c(=O)[nH]1)Cc1cc(=O)oc2cc(C)c(C)cc12` the inhibition was 73.8% (active).
With `O=S(=O)(c1ccc(Br)cc1)n1ccc2ccccc21` the inhibition was 90.7% (active).
In the case of `N/C(=N\OC(=O)Cc1ccc([N+](=O)[O-])cc1)c1ccccn1`, the inhibition is reported as 98.7% (active).
